# High-throughput results: PubChem BioAssay, several laboratories
# RAM network inh – blocks the yeast RAM network; S. cerevisiae dse1pr::URA3 reporter, 5-FOA growth OD615, 2 d; analog-sensitive cbk1-as2 kinase mutant strain; inhibition, % at 50 µM; 190,000 tested, 1.8% active;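 active = inhibition above a set limit, 3 SD over mean compound inhibition, cut at about 8.4% in these data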;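 note: 0% = DMSO-only wells with no growth and 100% = 10 µM 1-NA-PP1 full growth; inhibition rescues growth on 5-FOA so higher OD means more RAM inhibition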
# WT yeast gro inh – growth inhibition of WT yeast, mitochondrial fusion screen | mitochondrial fusion phenotypic screen, WT strain | inhibition, % at 10 µM | 190,000 tested, 2.1% active | AID 1362; in the data active = inhibition above about 58%; tested in S. cerevisiae
# CHOP inhibitor – blocks CHOP induction under ER stress. AID 2732. CHO-K1 CHOP-promoter luciferase, tunicamycin-induced, 15-18 h. inhibition, % at 10 µM. 220,000 tested, 3.8% active;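 active = compounds that reduced the stress-induced luciferase reporter signal by more than about 70% of percent inhibition, limit read from the data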;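 note: 0% = tunicamycin plus vehicle and 100% = wells without tunicamycin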
# L major viab – reduces viability of Leishmania major promastigotes | inhibition, % at 10 µM | 200,000 tested, 9% active | resazurin fluorescence viability; in the data active = inhibition above about 50%;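 note: promastigotes grown with compound for 44 hours at 28 °C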
# * marks the source's active call; other numbers are inactive results; nt = not tested or not shown. Most compounds without a hit are left out; they make up all but 13% or so of the library.
SMILES,RAM network inh,WT yeast gro inh,CHOP inhibitor,L major viab
C=CCn1c(COc2cccc(C)c2)nnc1SCC(=O)c1c[nH]c2c(CC)cccc12,4,5,23,-5
C=CCN(c1ccccc1OC)S(=O)(=O)c1ccc(Cl)c(C(=O)Nc2ccc(N3CCOCC3)cc2)c1,2,2,20,19
CCc1ccc2nc(SCC(=O)N3CCCCC3)c(C#N)cc2c1,0,-14,8,4
Cc1ccc(CC2CC(=O)N(c3nc4ccccc4s3)C2=O)cc1 (centres undefined),3,-20,8,-6
COc1ccc(S(=O)(=O)N(CC(=O)Nc2ccc(S(=O)(=O)N3CCOCC3)cc2)Cc2ccc(F)cc2)cc1,4,4,4,97*
CCOc1ccc(C(=O)N/N=C/c2c(C)[nH]c(=O)[nH]c2=O)cc1,nt,nt,-12,nt
CCCCOCCCNC(=O)c1ccc(NC(C)=O)cc1,9.3*,10,10,-1
CCOC(=O)C1=C(C)C/C(=N\NC(=O)c2ccccc2O)CC1,nt,nt,9,nt
CC(C(=O)Nc1cccc(Br)c1)c1ccc([N+](=O)[O-])cc1 (centres undefined),0,8,60,51*
CCCNC(=O)Cn1nc([N+](=O)[O-])c([N+](=O)[O-])c1C,1,-15,19,24
O=C(Nc1ccccc1-c1nnc(SCc2ccc(Cl)cc2)o1)c1ccccc1,8.4*,13,36,5
CCCN(CC(=O)Nc1cccc(Br)c1)CC(=O)Nc1ccc(F)c(F)c1F,1,69*,79*,7
COc1ccc(S(=O)(=O)Nc2ccccc2C(=O)Nc2nc(-c3ccc(F)cc3)cs2)cc1OC,4,59*,41,53*
O=C(COc1ccc2ccccc2c1)N1CCN(C(=O)c2ccco2)CC1,1,1,22,4
CC(C)Cn1c2c(c(O)c(C(=O)Nn3c(Cc4ccccc4)nc4ccccc4c3=O)c1=O)CCCC2,6,7,28,74*
COC(=O)C(=C/C(C)=C/c1cccnc1)C(=O)OC,2,-24,-81,71*
CC(=O)Nc1cccc(NC(=O)CSc2nnnn2-c2ccc3c(c2)OCO3)c1,nt,nt,66,nt
COc1ccc(-c2csc(NC(=O)C3=NN(c4ccccc4)C(=O)CC3)n2)cc1,5,13,10,13
CCC(=Nc1ccccc1O)C1=C(O)CC(c2ccccc2)CC1=O (centres undefined),nt,nt,3,nt
O=C(Cn1c(=O)oc2cc(S(=O)(=O)N3CCCC3)ccc21)N1CCN(c2ccccc2)CC1,0,-9,0,100*
O=C(CSc1nc2ccccc2[nH]1)NCCCn1ccnc1,0,-3,17,-4
CNc1nc(N)c(C(=O)C23CC4CC(CC(C4)C2)C3)s1,1,-13,35,100*
CCOC(=O)C1=C(C)NC2=C(C(=O)CCC2)C1c1cccnc1 (centres undefined),3,-20,5,4
CCOC(=O)c1ccc2nc(Nc3nc4ccc(F)cc4s3)sc2c1,7,21,90*,44
CCOC(=O)C1=C(C)Nc2sc(C(=O)c3ccc(OC)cc3)c(N)c2C1c1ccc(C(=O)OC)cc1 (centres undefined),4,41,17,71*
SMILES,RAM network inh,WT yeast gro inh,CHOP inhibitor,L major viab
COc1ccc(/C=N/Nc2ccccc2)cc1Cn1nc(C)c([N+](=O)[O-])c1C,-1,13,24,77*
COc1nc(SC)nc(Cl)c1Cc1ccc(OC(C)C)cc1,-2,59*,46,66*
CC1CCCN(CC(O)COc2ccc(Cl)cc2)C1 (centres undefined),1,-21,-15,91*
CCn1c(COc2cccc3cccnc23)nnc1SC(F)F,2,1,7,83*
CCn1ccnc1CN1CCC(CO)(CCOc2ccccc2)CC1,2,-7,1,1
O=C(Nc1ccc(Cl)cc1Cl)NC1CCN(S(=O)(=O)c2ccc(F)cc2)CC1,nt,nt,81*,nt
COC(=O)c1c(O)cc(C(C)(C)C)n(-c2ccc(F)cc2)c1=O,1,-14,10,63*
Cc1nonc1OCCNCCNc1ccc([N+](=O)[O-])cc1Cl,4,16,0,87*
O=C(Nc1ccccn1)c1ccc(Br)c(S(=O)(=O)N2CCCCC2)c1,5,-12,42,4
CN(Cc1ccccc1)C(=O)C1CCN(Cc2ccc(F)cc2)CC1,3,-2,3,89*
COc1ccc(S(=O)(=O)N2CCC(CN3C(=O)c4cccc5cccc(c45)C3=O)CC2)cc1,5,-6,-35,98*
O=C(Nc1nc2ccc(SC(F)F)cc2s1)c1ccc2c(c1)S(=O)(=O)c1ccccc1C2=O,7,14,35,86*
COc1cccc(NC(=O)CC2SC(=Nc3ccccc3)NC2=O)c1 (centres undefined),4,-12,32,6
Cc1ccc2nc(C)cc(Nc3ccc([N+](=O)[O-])cc3)c2c1,7,18,104*,101*
NC(=O)C1=C[C@H](C2CCCCC2)C[C@H](OCc2ccc(CO)cc2)O1,0,0,-6,-5
N#Cc1cccc(NCC(=O)Nc2ccc3c(c2)OCCO3)c1,2,-11,-42,-7
CC(=O)c1c(C)[nH]c(C(=O)OCC(=O)N2c3ccccc3NC(=O)C2(C)C)c1C,0,-7,9,56*
Cc1ccccc1N1CC(=O)N(c2ccccc2C)CC1=O,0,nt,4,-6
COCCCNC(=O)c1c(N)n(-c2cccc(S(N)(=O)=O)c2)c2nc3ccccc3nc12,4,15,-4,-6
CCOC(=O)c1c(C)oc2ccc(OC(=O)N3CCOCC3)cc12,1,8,15,-5
Cc1ccc(-n2nnnc2CSc2nnc(-c3ccc(O)cc3)o2)cc1,-1,-25,48,12
CC1=CC(C)(C)N2C(=O)C3(C(C#N)=C(N)Oc4cc(O)ccc43)c3c(C)c(C)cc1c32 (centres undefined),3,7,96*,54*
O=C(NCc1ccc(/C=c2\sc3n(c2=O)CCN=3)o1)C(=O)Nc1ccccc1,4,-11,15,-6
CCOC(=O)C1=C(C)N(C)C(C)=C(C(=O)OCC)C1c1ccc(Cl)cc1,6,29,80*,18
CCOC(=O)C(=CNc1cc(Cl)c(-c2ccco2)c(Cl)c1)C(=O)OCC,nt,nt,-1,nt
SMILES,RAM network inh,WT yeast gro inh,CHOP inhibitor,L major viab
O=S(=O)(c1ccccc1Cl)N1CCC(O)(c2cccnc2)CC1,1,3,3,-5
CC(=O)Nc1cccc(-c2nnc(SCc3ccccc3C#N)n2C)c1,-1,10,33,-3
Cn1cccc1/C=N/NC(=O)c1cc(-c2cccs2)nc2ccccc12,1,22,3,56*
OCCC1CN(Cc2cnc(-c3ccccc3)s2)CCN1C1CCCCC1 (centres undefined),1,-8,2,81*
COCCN(Cc1cc2cc(C)ccc2n2nnnc12)C(=S)Nc1ccc(C)cc1,4,-89,-2,57*
C=CCn1c(SCC#N)nnc1-c1ccc2ncccc2c1,nt,nt,-9,nt
Cc1ccc(SCCNC(=O)/C=C/c2ccc([N+](=O)[O-])cc2)cc1,1,25,21,62*
CC(C(=O)Nc1cccnc1)c1ccc([N+](=O)[O-])cc1 (centres undefined),1,-5,13,7
COc1nnc(-c2ccc(N3CCOCC3)c(NC(=O)c3ccccc3)c2)c2ccccc12,2,15,86*,22
CCCNC(=O)Nc1ccc(NC(C)=O)cc1,3,9,6,-4
Cc1ccc(C(=O)Nc2ccc(CN3CCCCC3)cc2)c(C)c1,1,10,5,74*
